# IDE exosite FP: exo-site inhibitors of human insulin-degrading enzyme; purified IDE, FL-6b probe fluorescence polarization; stronger effect = lower value; z-score at 20 µM; P14735; 17,000 tested, 6.3% active;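 active = z-score of -3 or lower, meaning strong loss of probe binding signal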;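 note: His-tagged human IDE residues 42-1019 made in E. coli with 30 nM FL-6b probe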
# Target sequence (P14735 42-1019 limits assumed): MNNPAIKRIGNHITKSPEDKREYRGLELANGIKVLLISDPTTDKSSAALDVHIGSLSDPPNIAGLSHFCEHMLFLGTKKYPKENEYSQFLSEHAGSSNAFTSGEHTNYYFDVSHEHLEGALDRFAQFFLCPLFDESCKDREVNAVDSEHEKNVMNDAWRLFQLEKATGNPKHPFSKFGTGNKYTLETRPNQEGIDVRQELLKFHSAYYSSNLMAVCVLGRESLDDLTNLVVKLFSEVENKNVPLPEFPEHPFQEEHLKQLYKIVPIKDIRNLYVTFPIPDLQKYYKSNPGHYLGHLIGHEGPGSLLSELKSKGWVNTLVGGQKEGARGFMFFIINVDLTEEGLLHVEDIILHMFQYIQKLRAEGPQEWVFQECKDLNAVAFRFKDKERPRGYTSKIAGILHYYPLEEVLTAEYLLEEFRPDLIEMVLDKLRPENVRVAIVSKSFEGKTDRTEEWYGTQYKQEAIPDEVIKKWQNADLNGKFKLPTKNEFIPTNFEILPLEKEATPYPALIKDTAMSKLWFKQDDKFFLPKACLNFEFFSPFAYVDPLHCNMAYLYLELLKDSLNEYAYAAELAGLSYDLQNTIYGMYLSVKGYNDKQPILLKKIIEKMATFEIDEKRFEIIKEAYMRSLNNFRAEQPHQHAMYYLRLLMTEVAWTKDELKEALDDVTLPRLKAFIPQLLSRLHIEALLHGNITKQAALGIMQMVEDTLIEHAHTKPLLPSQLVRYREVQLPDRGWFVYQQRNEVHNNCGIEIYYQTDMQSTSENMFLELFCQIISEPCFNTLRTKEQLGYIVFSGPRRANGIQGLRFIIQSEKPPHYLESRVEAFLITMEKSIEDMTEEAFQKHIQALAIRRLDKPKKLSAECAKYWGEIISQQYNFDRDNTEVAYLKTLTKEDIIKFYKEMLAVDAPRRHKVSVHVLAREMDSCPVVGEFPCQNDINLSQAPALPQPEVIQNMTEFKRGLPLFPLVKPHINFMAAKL
# Starred values were filed as active, the others as inactive. Shown is part of a subset that was picked to be rich in hits.
SMILES,IDE exosite FP
O=C(Cc1cccnc1)N1CCCCN2[C@@H](CO)[C@@H](c3ccc(C#CC4CCCC4)cc3)[C@@H]2C1,0.5
O=C(Cc1cccnc1)N1CCCCN2[C@@H](CO)[C@@H](c3ccc(/C=C/c4ccccc4)cc3)[C@@H]2C1,-8.3*
OC[C@H]1[C@@H]2c3ccccc3NC[C@@H]2N1Cc1cccnc1,2.4
COc1ccc(C#Cc2ccc([C@@H]3[C@@H](CO)N4CCCCN(C(=O)Cc5cccnc5)C[C@@H]34)cc2)cc1,2.7
CN1[C@H](CO)[C@H]2c3ccccc3NC[C@H]21,4
COc1cccc(-c2ccc([C@@H]3[C@H]4CN(C(=O)Cc5ccncc5)CCCCN4[C@H]3CO)cc2)c1,-0.67
COc1ccc(C#Cc2ccc([C@@H]3[C@@H](CO)N4CCCCN(C(=O)Cc5ccccc5)C[C@@H]34)cc2)cc1,1.5
O=C(Cc1ccccn1)N1CCCCN2[C@@H](CO)[C@H](c3ccc(Br)cc3)[C@@H]2C1,-0.37
COc1ccc(-c2ccc([C@@H]3[C@H](CO)N4CCCCN(C(=O)Cc5ccncc5)C[C@@H]34)cc2)cc1,-2.3
O=C(O)C[C@@H]1CC[C@H]2NC[C@@H](O)COC[C@@H]2O1,0.58
CC=Cc1ccc2n(c1=O)C[C@@H]1[C@@H](CO)[C@H](C(=O)OC)[C@H]2N1S(=O)(=O)c1ccccc1C (mixture of isomers),-0.054
N#Cc1cccc(-c2ccc([C@@H]3[C@@H](CO)N4CCCCN(C(=O)Cc5ccncc5)C[C@H]34)cc2)c1,2.4
O=C(Cc1ccccn1)N1CCCCN2[C@H](CO)[C@H](c3ccc(C#Cc4ccccc4)cc3)[C@@H]2C1,-5.2*
Cc1ccccc1-c1ccc([C@H]2[C@@H](CO)N3CCCCN(C(=O)Cc4ccccn4)C[C@H]23)cc1,-14*
COc1ccc(C#Cc2ccc([C@@H]3[C@H]4CN(C(=O)Cc5cccnc5)CCCCN4[C@H]3CO)cc2)cc1,4.2
N#Cc1cccc(-c2ccc([C@H]3[C@H](CO)N4CCCCN(C(=O)Cc5ccccc5)C[C@@H]34)cc2)c1,3.6
O=C(Cc1ccccn1)N1CCCCN2[C@H](C1)[C@@H](c1ccc(Br)cc1)[C@@H]2CO,-0.067
C/C=C/c1ccc([C@H]2[C@H]3CN(C(=O)Cc4cccnc4)CCCCN3[C@H]2CO)cc1,1.2
C/C=C/c1ccc(C2[C@@H]3CN(Cc4cccnc4)C[C@H]2N3)cc1 (some centres undefined),-0.36
O=C(Cc1cccnc1)N1CCCCN2[C@H](C1)[C@@H](c1ccc(/C=C/c3ccccc3)cc1)[C@@H]2CO,-9.2*
C/C=C/c1ccc([C@H]2[C@H](CO)N3CCCCN(C(=O)Cc4cccnc4)C[C@@H]23)cc1,-1.1
O=C(O)[C@H]1[C@H](CO)[C@H]2Cn3c(ccc(-c4cccnc4)c3=O)[C@@H]1N2C(=O)Nc1cc(F)ccc1F,1
OC[C@@H]1Nc2ccc(C#Cc3cccnc3)cc2[C@H]2NCC[C@@H]12,-0.33
COc1ccc(C#Cc2ccc([C@H]3[C@H]4CN(C(=O)Cc5cccnc5)CCCCN4[C@H]3CO)cc2)cc1,-4*
O=C(Cc1ccccc1)N1CCCCN2[C@H](C1)[C@H](c1ccc(C#Cc3ccccc3)cc1)[C@@H]2CO,-4.3*
SMILES,IDE exosite FP
COc1ccc(C#Cc2ccc([C@@H]3[C@@H](CO)N4CCCCN(C(=O)Cc5ccncc5)C[C@@H]34)cc2)cc1,0.35
O=C(Cc1ccccn1)N1CCCCN2[C@H](CO)[C@@H](c3ccc(-c4ccccc4)cc3)[C@@H]2C1,-2.4
COc1ccc(C#Cc2ccc([C@H]3[C@@H](CO)N4CCCCN(C(=O)Cc5ccncc5)C[C@H]34)cc2)cc1,0.97
COc1ccc(C#Cc2ccc([C@H]3[C@@H](CO)N4CCCCN(C(=O)Cc5ccncc5)C[C@@H]34)cc2)cc1,-4.8*
CC(C)CC#Cc1ccc([C@H]2[C@H](CO)N3CCCCN(C(=O)Cc4ccccn4)C[C@@H]23)cc1,4.9
O=C1CNC[C@@H]2[C@@H](c3ccc(Br)cc3)[C@H](CO)N12,1.4
C/C=C/c1ccc([C@H]2[C@H]3CN(C(=O)Cc4ccncc4)CCCCN3[C@H]2CO)cc1,-0.73
O=C(Cc1ccccn1)N1CCCCN2[C@H](C1)[C@@H](c1ccc(-c3ccc(F)cc3)cc1)[C@@H]2CO,4.4
COc1ccc(C#Cc2ccc([C@@H]3[C@H]4CN(C(=O)Cc5ccncc5)CCCCN4[C@H]3CO)cc2)cc1,-0.35
O=C(Cc1ccccn1)N1CCCCN2[C@H](CO)[C@@H](c3ccc(-c4ccccc4F)cc3)[C@@H]2C1,-4.7*
C/C=C/c1ccc([C@H]2[C@@H](CO)N3CCCCN(C(=O)Cc4cccnc4)C[C@H]23)cc1,-0.57
C/C=C/c1ccc([C@@H]2[C@@H](CO)N3CCCCN(C(=O)Cc4ccncc4)C[C@H]23)cc1,1.9
COc1ccc(C#Cc2ccc([C@H]3[C@H]4CN(C(=O)Cc5ccncc5)CCCCN4[C@H]3CO)cc2)cc1,-3.5*
COc1ccc(C#Cc2ccc([C@H]3[C@@H](CO)N4CCCCN(C(=O)Cc5cccnc5)C[C@@H]34)cc2)cc1,-2.3
CC=Cc1ccc2n(c1=O)C[C@H]1[C@H](CO)[C@@H](C(=O)OC)[C@@H]2N1S(=O)(=O)c1ccccc1C (mixture of isomers),1.1
O=C(Cc1ccccc1)N1CCCCN2[C@H](C1)[C@@H](c1ccc(C#Cc3ccccc3)cc1)[C@@H]2CO,-2.6
N#Cc1cccc(-c2ccc([C@H]3[C@H](CO)N4CCCCN(C(=O)Cc5cccnc5)C[C@@H]34)cc2)c1,0.26
CCCC#Cc1ccc([C@@H]2[C@H](CO)N3CCCCN(C(=O)Cc4ccccn4)C[C@@H]23)cc1,-2
O=C(Cc1ccccn1)N1CCCCN2[C@@H](CO)[C@H](c3ccc(-c4ccc(F)cc4)cc3)[C@@H]2C1,2.5
COc1ccc(-c2ccc([C@@H]3[C@@H](CO)N4CCCCN(C(=O)Cc5ccccc5)C[C@H]34)cc2)cc1,1.4
O=C(Cc1ccncc1)N1CCCCN2[C@H](CO)[C@@H](c3ccc(C#CC4(O)CCCC4)cc3)[C@@H]2C1,0.2
O=C(Cc1ccccn1)N1CCCCN2[C@H](C1)[C@H](c1ccc(-c3ccc(F)cc3)cc1)[C@@H]2CO,1.3
Cc1ccccc1-c1ccc([C@@H]2[C@H](CO)N3CCCCN(C(=O)Cc4ccccn4)C[C@@H]23)cc1,-16*
CC(C)CC#Cc1ccc([C@H]2[C@@H](CO)N3CCCCN(C(=O)Cc4ccccn4)C[C@H]23)cc1,2.8
O=C(Cc1ccccn1)N1CCCCN2[C@H](CO)[C@H](c3ccc(-c4ccccc4F)cc3)[C@@H]2C1,-4.2*
COc1ccc(C#Cc2ccc([C@H]3[C@H](CO)N4CCCCN(C(=O)Cc5cccnc5)C[C@@H]34)cc2)cc1,-1.4
CCCC#Cc1ccc([C@H]2[C@@H](CO)N3CCCCN(C(=O)Cc4ccccn4)C[C@@H]23)cc1,4
O=C(Cc1ccccn1)N1CCCCN2[C@H](CO)[C@H](c3ccc(Br)cc3)[C@H]2C1,-0.15
COc1ccc(C#Cc2ccc([C@H]3[C@@H](CO)N4CCCCN(C(=O)Cc5cccnc5)C[C@H]34)cc2)cc1,-1.3
O=C(Cc1ccccn1)N1CCCCN2[C@@H](CO)[C@@H](c3ccc(-c4ccc(F)cc4)cc3)[C@@H]2C1,1.7

# Bioassay records (PubChem)
